In PubChem BioAssay:
Active and inactive are the calls of the source. How the calls were made is not given here.

Target: Pantothenate synthetase (Mycobacterium tuberculosis (strain ATCC 25618 / H37Rv)) (UniProt P9WIL5)
Test: Coupled enzyme confirmation of inhibitors against recombinant Mtb PanC (AID 375);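 further: 0% = full reaction with vehicle and 100% = no enzyme background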
Conditions: coupled enzyme assay; at 10 µM, active compounds read high

Pantothenate synthetase (Mycobacterium tuberculosis (strain ATCC 25618 / H37Rv)), sequence (P9WIL5 whole entry, looked up): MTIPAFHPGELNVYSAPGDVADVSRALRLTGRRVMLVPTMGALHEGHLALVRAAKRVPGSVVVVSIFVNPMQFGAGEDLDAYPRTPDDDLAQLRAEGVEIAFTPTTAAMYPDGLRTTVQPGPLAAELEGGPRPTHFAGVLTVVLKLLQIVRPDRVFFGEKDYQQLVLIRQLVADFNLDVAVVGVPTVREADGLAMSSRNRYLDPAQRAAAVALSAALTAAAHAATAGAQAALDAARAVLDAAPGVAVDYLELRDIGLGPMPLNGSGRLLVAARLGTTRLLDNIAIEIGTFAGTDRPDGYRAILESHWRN

| Compound | inhibition |
| --- | --- |
| COC(=O)CN1C(=O)C(O)(CC(=O)c2ccc(Cl)cc2)c2ccccc21 (stereo not drawn) | 0% (inactive) |
| CC1CCN(S(=O)(=O)c2ccc(NC(=O)CSc3nnnn3C)cc2)CC1 | 2% (inactive) |
| O=C(c1ncc[nH]1)c1ccccc1C(=O)N1CCOCC1 | 1% (inactive) |
| CN(C)C(=O)C12CCC(C)(c3nc4ccccc4nc31)C2(C)C (stereo not drawn) | 4% (inactive) |
| Nc1nc(-c2ccc(Cl)cc2)cc(C(F)(F)F)n1 | 0% (inactive) |
| OC(CCN1CCCCC1)(c1ccccc1)c1ccccc1 | 3% (inactive) |
| NC(=O)CSc1nnc(-c2cc3ccccc3o2)n1Cc1ccccc1 | 0% (inactive) |
| CCc1cccc(NC(=O)CN(C)S(=O)(=O)c2cccc3nsnc23)c1 | 12% (inactive) |
| Clc1ccc(Cl)c(-c2ccc(/C=N/c3ncn[nH]3)o2)c1 | 4% (inactive) |
| C=CCNc1nc2c(c(=O)n(C)c(=O)n2C)n1CCCCCC | 0% (inactive) |
| CCCCCCC1/C(=N/O)CCC1C(=O)OC (stereo not drawn) | 0% (inactive) |
| Cc1nc(NC2=NCN(CC3CCCO3)CN2)nc2ccccc12 (stereo not drawn) | 0% (inactive) |
| CN1CCN(C(=O)CN(Cc2ccc(Cl)cc2)S(C)(=O)=O)CC1 | 4% (inactive) |
| O=[n+]1c2c(n([O-])c3cc(F)c(N4CCCC4)cc31)CCC2 | 9% (inactive) |
| Cc1cc(C)c(NC(=O)C2CCCN2CCO)c(C)c1 (stereo not drawn) | 0% (inactive) |
| COc1ccc(Cl)cc1NC(=O)COc1cccc(-n2cnnn2)c1 | 0% (inactive) |
| COC(=O)c1ccccc1S(=O)(=O)NC(=O)c1ccccc1 | 0% (inactive) |
| Cn1nnc2c(sc3nc(N4CCOCC4)c4c(c32)CCCC4)c1=O | 8% (inactive) |
| O=C1N(CCCCN2C(=O)C3(OCCO3)c3ccccc32)c2ccccc2C12OCCO2 | 0% (inactive) |
| c1coc(-c2nnc(NC3=NCCC3)o2)c1 | 0% (inactive) |
| CCN(CC)CCNC(=O)CCn1c(=S)[nH]c2cc3c(cc2c1=O)OCO3 | 0% (inactive) |
| COc1cccc(Nc2c(F)c(F)c(F)c(F)c2C(=O)O)c1 | 7% (inactive) |
| O=C(O)CCn1c(=O)c2ccccc2c2ccccc2c1=O | 1% (inactive) |
